Test systems include SR leukemia; RPMI-8226 leukemia; OVCAR-8 ovarian; OVCAR-5 ovarian; OVCAR-4 ovarian; SK-OV-3 ovarian; IGROV1 ovarian; OVCAR-3 ovarian; HS 578T breast; NCI/ADR-RES ovarian; T-47D breast; BT-549 breast; MDA-MB-435 melanoma; SW-620 colon; MCF7 breast; HCT-116 colon; HCC-2998 colon; KM12 colon.
Common to all, as to assay: NCI-60 one-dose screen, 48 h (100 = growth as untreated, 0 = no growth, -100 = all killed)
Conditions in all cases: 10 µM unless noted

Each structure is given as a SMILES string. Where “and” joins values, the source holds several entries; their conditions need not be identical. Equal entries are not always repeated. About 83,000 compounds went through this panel and 20% of them were active in at least one assay; those are over-represented in the sample as a whole.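 Results are percent growth after 48 hours of single-concentration exposure. 100 means growth as in untreated cells, lower positive values show inhibition; negative values down to -100 show cell death.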 Calls of active or inactive are those of the source. The calls were made as follows: active = growth percent below 10; inactive = the rest.

`O/N=C(/c1ccccc1)c1ccc2c3c(cccc13)CC2`: the growth in the test with SR leukemia is 67% (inactive) and 66.6% (inactive); in the test on RPMI-8226 leukemia it was 75.2% (inactive) and 70.4% (inactive); in the test with OVCAR-8 ovarian it was 87.7% (inactive); with OVCAR-5 ovarian it was 97.7% (inactive) and 95.4% (inactive); in the test with OVCAR-4 ovarian it was 83.9% (inactive) and 77.1% (inactive); in the test on SK-OV-3 ovarian, 99.3% (inactive) and 97.4% (inactive). For the same compound, the growth is 97.8% (inactive) and 98% (inactive) in the test on IGROV1 ovarian; 99.4% (inactive) and 93.3% (inactive) with OVCAR-3 ovarian; 94.4% (inactive) and 90.2% (inactive) with HS 578T breast; 92.8% (inactive) and 88.6% (inactive) in the test on NCI/ADR-RES ovarian; 85.9% (inactive) and 93.8% (inactive) in the test on T-47D breast; 84.6% (inactive) and 106% (inactive) in the test with BT-549 breast. Further, the growth with MDA-MB-435 melanoma is 47.3% (inactive) and 37.8% (inactive); with SW-620 colon it was 91.2% (inactive) and 84% (inactive); with MCF7 breast, 85.8% (inactive) and 82.6% (inactive); with HCT-116 colon it was 83.7% (inactive) and 92.1% (inactive); in the test on HCC-2998 colon, 101% (inactive) and 97.8% (inactive); in the test on KM12 colon, 86.4% (inactive) and 78.4% (inactive).
For `CCN(CC)CCOc1ccc(/C(=C(\Cl)c2ccccc2)c2ccccc2)cc1`, the growth with SR leukemia is 17.4% (inactive) and 85.1% (inactive); in the test with RPMI-8226 leukemia it was -21.2% (active) and 88.8% (inactive); with OVCAR-8 ovarian it was 67.2% (inactive) and 104% (inactive); in the test on OVCAR-5 ovarian it was 47.5% (inactive) and 72.4% (inactive); in the test with OVCAR-4 ovarian it was 55.5% (inactive) and 47.4% (inactive); with SK-OV-3 ovarian, 45.5% (inactive) and 80.8% (inactive). The growth in the test on IGROV1 ovarian was 53.6% (inactive); in the test with OVCAR-3 ovarian, 76.9% (inactive) and 118% (inactive); in the test on HS 578T breast, 55% (inactive); in the test on NCI/ADR-RES ovarian, 59.3% (inactive) and 92.9% (inactive); with T-47D breast, 23.4% (inactive) and 48.9% (inactive); in the test with BT-549 breast, 43.4% (inactive) and 92.6% (inactive). For the same compound, the growth was 7.34% (active) with MDA-MB-435 melanoma; -55% (active) in the test on SW-620 colon; 16.2% (inactive) and 27.4% (inactive) in the test with MCF7 breast; 11.4% (inactive) and 57.8% (inactive) in the test on HCT-116 colon; 35.7% (inactive) and 98.3% (inactive) with HCC-2998 colon; 21.8% (inactive) and 75.9% (inactive) with KM12 colon.
Regarding `Nc1nc(Nc2cccnc2)sc1C(=O)c1ccccc1F`, the growth was 19.1% (inactive) in the test with SR leukemia; 17.7% (inactive) in the test with RPMI-8226 leukemia; 31.8% (inactive) with OVCAR-8 ovarian; 26.2% (inactive) in the test with OVCAR-5 ovarian; 80.7% (inactive) in the test on OVCAR-4 ovarian; 85.9% (inactive) with SK-OV-3 ovarian. Moreover, the growth is 21.3% (inactive) in the test with IGROV1 ovarian; 9.96% (active) in the test with OVCAR-3 ovarian; 58.1% (inactive) with HS 578T breast; 48.3% (inactive) in the test on NCI/ADR-RES ovarian; 33% (inactive) in the test on T-47D breast; 12.2% (inactive) in the test on BT-549 breast. For the same compound, the growth with MDA-MB-435 melanoma was 39.2% (inactive); with SW-620 colon it was 34.5% (inactive); in the test with MCF7 breast it was 9.37% (active); with HCT-116 colon it was 3.8% (active); with HCC-2998 colon, 69.5% (inactive); in the test on KM12 colon, 5.5% (active).
As for `CCOC(=O)C1=C(C)NC(=O)NC1c1c(Cl)n(-c2ccccc2)c2ccccc12` (stereo unspecified), the growth with SR leukemia was 68.6% (inactive); in the test on RPMI-8226 leukemia, 68.4% (inactive); with OVCAR-8 ovarian it was 85.6% (inactive); with OVCAR-5 ovarian, 84.7% (inactive); with OVCAR-4 ovarian, 96% (inactive); in the test on SK-OV-3 ovarian it was 85.9% (inactive). For the same compound, the growth was 66.1% (inactive) with IGROV1 ovarian; 69.2% (inactive) in the test on OVCAR-3 ovarian; 76.1% (inactive) with HS 578T breast; 85% (inactive) with NCI/ADR-RES ovarian; 90.4% (inactive) in the test with T-47D breast; 70.4% (inactive) in the test with BT-549 breast. Moreover, the growth in the test with MDA-MB-435 melanoma was 54% (inactive); with SW-620 colon, 83.2% (inactive); in the test on MCF7 breast, 87.9% (inactive); with HCT-116 colon, 69.1% (inactive); in the test on HCC-2998 colon it was 91.8% (inactive); with KM12 colon, 92.3% (inactive).
Take `COc1cc2nc3cc([N+](=O)[O-])ccc3c(NCCNCC(C)(C)O)c2cc1OC`: the growth in the test with SR leukemia is -12.2% (active); in the test on RPMI-8226 leukemia, -8.62% (active); in the test on OVCAR-8 ovarian, -3.94% (active); in the test on OVCAR-5 ovarian, 8.33% (active); in the test with OVCAR-4 ovarian it was -31.8% (active); in the test with SK-OV-3 ovarian it was 17.8% (inactive). In addition, the growth was -15.9% (active) in the test on IGROV1 ovarian; -31.2% (active) in the test on OVCAR-3 ovarian; -2.1% (active) with HS 578T breast; 55% (inactive) in the test on NCI/ADR-RES ovarian; -3.16% (active) in the test with T-47D breast; -75.6% (active) with BT-549 breast. For the same compound, the growth is -86.8% (active) in the test on MDA-MB-435 melanoma; -15.2% (active) with SW-620 colon; -14.1% (active) in the test with MCF7 breast; -20.9% (active) in the test with HCT-116 colon; -53.3% (active) in the test with HCC-2998 colon; -7.24% (active) with KM12 colon.
In the case of `CN1CCN(Cc2ccc(NC(=O)c3nc4ccc5[nH]ncc5c4c4c3CCCC4)cc2C(F)(F)F)CC1`, the growth in the test with SR leukemia was -49.8% (active); in the test on RPMI-8226 leukemia, -36.2% (active); with OVCAR-8 ovarian, -73.8% (active); in the test on OVCAR-5 ovarian, 37.1% (inactive); in the test with OVCAR-4 ovarian, -39.7% (active); in the test on SK-OV-3 ovarian, 37% (inactive). The growth with IGROV1 ovarian was -65.5% (active); with OVCAR-3 ovarian it was -80.3% (active); with HS 578T breast it was -35.4% (active); with NCI/ADR-RES ovarian, -35.3% (active); in the test with T-47D breast it was -69.3% (active); with BT-549 breast, -78.5% (active). Besides, the growth is -82.6% (active) in the test on MDA-MB-435 melanoma; -60% (active) in the test on SW-620 colon; -68.5% (active) in the test on MCF7 breast; -90.4% (active) with HCT-116 colon; -80.7% (active) in the test with HCC-2998 colon; -73.4% (active) in the test on KM12 colon.
With `COc1cc(-c2nn(-c3cccc(NC(=O)CCN4CCN(C)CC4)c3)cc2-c2ccncc2)ccc1Cl`, the growth is -43.5% (active) in the test on SR leukemia; 4.86% (active) in the test on RPMI-8226 leukemia; 35.1% (inactive) in the test with OVCAR-8 ovarian; 67.9% (inactive) in the test with OVCAR-5 ovarian; 59.7% (inactive) in the test on OVCAR-4 ovarian; 23.1% (inactive) in the test with SK-OV-3 ovarian. For the same compound, the growth in the test with IGROV1 ovarian was 49.7% (inactive); with OVCAR-3 ovarian, 2.81% (active); with HS 578T breast it was -0.227% (active); with NCI/ADR-RES ovarian, 39.9% (inactive); in the test on T-47D breast, 35.3% (inactive); with BT-549 breast, 22.4% (inactive). Moreover, the growth in the test with MDA-MB-435 melanoma is -46.3% (active); in the test with SW-620 colon, 26.8% (inactive); with MCF7 breast it was 13.8% (inactive); in the test with HCT-116 colon it was 17% (inactive); with HCC-2998 colon it was 54.7% (inactive); in the test with KM12 colon, 22.2% (inactive).
